The record followed here is PubChem BioAssay.

Structures are written as SMILES. The source made the active and inactive calls. Unless noted, how the calls were made is not given here.

Experiment [1] is described as follows: compounds binding Alexa647 anti-His antibody – biochemical, small-molecule microarray, 635 nm fluorescence, artefact control for SMM control protein annotation, primary screen (AID 1128).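 Further: score merges feature fluorescence with signal-to-noise for each printed compound spot.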 The following applies: higher = more signal.
Experiment [2] has as its system Human papillomavirus type 1a E7 protein (residues 1-88). Put plainly: HPV1a E7 small-molecule binders, primary screen, biochemical, small-molecule microarray, residues 1-88, 635 nm (AID 1129). The following applies: small-molecule microarray binding, fluorescence 635 nm; higher = more signal.
The target of experiment [3] is Focal adhesion kinase 1 (Homo sapiens) (UniProt Q05397). The experiment can be described thus: PTK2 protein binding on printed compound slides – biochemical, small-molecule microarray, 635/667 nm fluorescence, BSA, DTT, primary screen (AID 1130).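 Further: composite of spot emission at 667 nm and signal to noise over triplicate slides.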 The following applies: 635 nm fluorescence, higher = more signal.
Sequence of Focal adhesion kinase 1 (Homo sapiens) (Q05397 whole entry, looked up): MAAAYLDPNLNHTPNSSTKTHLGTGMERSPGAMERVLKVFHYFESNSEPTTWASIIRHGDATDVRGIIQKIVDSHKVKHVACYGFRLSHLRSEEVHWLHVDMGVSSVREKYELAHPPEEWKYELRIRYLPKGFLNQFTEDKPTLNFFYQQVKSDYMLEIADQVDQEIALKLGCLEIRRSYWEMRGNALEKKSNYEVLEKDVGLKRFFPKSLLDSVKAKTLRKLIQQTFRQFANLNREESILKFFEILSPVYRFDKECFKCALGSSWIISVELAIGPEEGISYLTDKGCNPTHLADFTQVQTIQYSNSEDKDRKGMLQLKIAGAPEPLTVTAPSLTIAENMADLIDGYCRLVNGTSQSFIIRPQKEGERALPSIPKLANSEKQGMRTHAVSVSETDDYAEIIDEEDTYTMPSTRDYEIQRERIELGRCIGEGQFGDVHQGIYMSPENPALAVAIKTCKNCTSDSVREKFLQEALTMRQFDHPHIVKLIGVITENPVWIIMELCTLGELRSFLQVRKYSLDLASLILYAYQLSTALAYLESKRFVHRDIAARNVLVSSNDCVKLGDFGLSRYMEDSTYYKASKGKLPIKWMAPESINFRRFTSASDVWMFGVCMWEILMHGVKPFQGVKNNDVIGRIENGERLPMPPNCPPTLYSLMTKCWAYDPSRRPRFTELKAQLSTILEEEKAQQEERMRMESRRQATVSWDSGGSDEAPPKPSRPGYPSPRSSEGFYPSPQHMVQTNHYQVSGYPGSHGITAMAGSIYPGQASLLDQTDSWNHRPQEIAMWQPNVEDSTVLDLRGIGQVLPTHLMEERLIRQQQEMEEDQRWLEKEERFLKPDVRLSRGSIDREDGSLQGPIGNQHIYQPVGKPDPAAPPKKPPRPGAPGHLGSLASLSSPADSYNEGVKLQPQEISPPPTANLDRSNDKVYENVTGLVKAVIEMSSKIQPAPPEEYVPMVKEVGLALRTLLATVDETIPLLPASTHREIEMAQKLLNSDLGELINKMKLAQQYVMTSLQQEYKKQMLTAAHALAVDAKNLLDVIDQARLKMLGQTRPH
The test system of experiment [4] is Fibrinogen (Alexa647-labelled). The experiment can be described thus: Alexa647-fibrinogen binding to printed small molecules – biochemical, small-molecule microarray, 635/667 nm fluorescence, artefact control for SMM control-protein annotation, profiling panel (AID 1131).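 Further: z-score merges 667 nm fluorescence with per-spot signal-to-noise over triplicate slides.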 As to conditions: fibrinogen-A647 binding fluorescence, higher = more signal.
Experiment [5] deals with Follistatin (Homo sapiens) (UniProt P19883). Put plainly: FST protein binding to printed compounds – biochemical, small-molecule microarray, 635/667 nm fluorescence, primary screen (AID 1132). The following applies: 635 nm fluorescence, higher = more signal.
Sequence of Follistatin (Homo sapiens) (P19883 whole entry, looked up): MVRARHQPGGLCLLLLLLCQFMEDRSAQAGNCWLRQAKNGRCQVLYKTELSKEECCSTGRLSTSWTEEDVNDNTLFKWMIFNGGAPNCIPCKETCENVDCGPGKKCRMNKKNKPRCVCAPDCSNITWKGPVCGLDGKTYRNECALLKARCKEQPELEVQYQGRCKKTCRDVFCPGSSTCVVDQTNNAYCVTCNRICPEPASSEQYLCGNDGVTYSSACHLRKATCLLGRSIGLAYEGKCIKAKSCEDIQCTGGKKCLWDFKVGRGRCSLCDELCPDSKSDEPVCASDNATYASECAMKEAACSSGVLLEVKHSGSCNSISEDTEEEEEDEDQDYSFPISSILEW
In experiment [6] the target is Fibroblast growth factor 2 (Homo sapiens) (UniProt P09038). Put plainly: basic fibroblast growth factor binding to printed compounds – biochemical, small-molecule microarray, 635/667 nm fluorescence, primary screen (AID 1133). The following applies: FGF2, fluorescence 635/667, higher = more signal.
Sequence of Fibroblast growth factor 2 (Homo sapiens) (P09038 whole entry, looked up): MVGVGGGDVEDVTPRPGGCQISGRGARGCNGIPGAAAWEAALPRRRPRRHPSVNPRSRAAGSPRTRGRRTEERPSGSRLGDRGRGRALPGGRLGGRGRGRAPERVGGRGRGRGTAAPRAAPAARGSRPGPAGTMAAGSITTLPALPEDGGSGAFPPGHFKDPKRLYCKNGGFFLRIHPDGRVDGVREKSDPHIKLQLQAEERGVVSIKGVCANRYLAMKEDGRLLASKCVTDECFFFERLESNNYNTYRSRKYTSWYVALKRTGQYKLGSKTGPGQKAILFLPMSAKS
The nature of experiment [7]: JC-1 mitochondrial potential readout, lung cancer cells – cell-based, A549, JC-1 fluorescence, basal, 24 h, 100 nL, profiling panel (AID 1138).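 Further: A549 lung adenocarcinoma cells under basal conditions with no added stimulus; test concentration not given here.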 The following applies: higher = more signal.
The next experiment deals with Lefty1. Put plainly: Lefty1 protein binding to printed compounds – biochemical, small-molecule microarray, 635/667 nm fluorescence, primary screen (AID 1139). The following applies: fluorescence 635/667, higher = more signal.
Experiment [8] has as its system wheat germ agglutinin (Triticum aestivum), Alexa647-labelled. The experiment can be described thus: Alexa647-WGA lectin binding to printed small molecules – biochemical, small-molecule microarray, 635/667 nm fluorescence, artefact control for SMM control-protein annotation, profiling panel (AID 1140).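 Further: score merges 667 nm feature emission with signal to noise over triplicate slides.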 The following applies: WGA-A647 binding, 635 nm fluorescence, higher = more signal.

Experiment [9] concerns the target Luciferin 4-monooxygenase (Photinus pyralis) (UniProt P08659). The experiment can be described thus: inhibition of purified Photinus pyralis luciferase – biochemical, luminescence, purified enzyme, 2006 set, primary screen (AID 1141).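 Further: cell-free assay with purified firefly luciferase at 100 ng per well in PBS; test concentration not given here.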 As to conditions: purified firefly luciferase, SteadyGlo luminescence, 30 min; higher = more signal, called active from +8 up or from −8 down.

The test system of experiment [10] is Wnt5a (protein binding on small-molecule microarray). The experiment can be described thus: small molecules binding Wnt5a protein – biophysical, small-molecule microarray, 635/667 nm fluorescence, primary screen (AID 1142).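 Further: fluorescence read at 667 nm with signal to noise per printed feature.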 The following applies: 635 nm fluorescence, higher = more signal.
Experiment [11] is described as follows: ATP-based viability of Huh7 replicon cells – cell-based, CellTiter-Glo luminescence, basal, 48 h, cytotoxicity control for HCV replication inhibitor project, primary screen (AID 1143).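 Further: Huh7 hepatoma cells carrying a hepatitis C replication reporter with no stimulus; test concentration not given here.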 As to conditions: higher = more signal, called active from +8 up or from −8 down.
The nature of experiment [12]: Pseudomonas biofilm growth suppression – PAO1 strain, BacTiter-Glo luminescence, LB-PBS, primary screen (AID 1144). The following applies: P. aeruginosa PAO1 biofilm, 12 h, higher = more signal.
Experiment [13] in a line: basal CRE-LacZ reporter activity in PC12 – cell-based, unstimulated, primary screen (AID 1145). The following applies: no forskolin, luminescence, 4.5 h, higher = more signal, called active from +8 up or from −8 down.
Experiment [14] can be described thus: forskolin-driven CRE-LacZ activity in PC12 – cell-based, CRE-LacZ reporter, forskolin-stimulated, primary screen (AID 1146).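 Further: PC12 cells with 6xCRE LacZ reporter stimulated by forskolin 10 µM; beta-galactosidase reporter signal reflecting CREB driven transcription.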 As to conditions: luminescence, 4.5 h, higher = more signal, called active from +8 up or from −8 down.
The target of experiment [15] is Streptavidin (Streptomyces avidinii) (UniProt P22629). The experiment can be described thus: compounds binding control protein streptavidin – biophysical, small-molecule microarray, 635/667 nm fluorescence, artefact control for SMM compound annotation, primary screen (AID 1147).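 Further: signal reflects streptavidin binding to arrayed compounds as a control protein.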 As to conditions: higher = more signal.
Sequence of Streptavidin (Streptomyces avidinii) (P22629 whole entry, looked up): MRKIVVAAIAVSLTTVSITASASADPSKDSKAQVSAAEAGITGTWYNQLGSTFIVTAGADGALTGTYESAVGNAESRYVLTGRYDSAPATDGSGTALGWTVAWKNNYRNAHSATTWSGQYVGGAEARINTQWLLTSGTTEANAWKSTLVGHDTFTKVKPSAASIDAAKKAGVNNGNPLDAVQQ
Experiment [16] in a line: probe aInhba binding on compound microarray – biochemical, small-molecule microarray, 635/667 nm fluorescence, primary screen (AID 1148).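 Further: score merges 667nm spot fluorescence with signal-to-noise for antibody binding to printed compounds.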 As to conditions: higher = more signal.
In experiment [17] the target is Torsin-1A (Homo sapiens) (UniProt O14656). The experiment can be described thus: TOR1A wild-type binding on microarray – cell lysate, small-molecule microarray, lysate, 635/667 nm, primary screen (AID 1149). The following applies: COS7 hTOR1A-WT lysate, 635 nm fluorescence, higher = more signal.
Sequence of Torsin-1A (Homo sapiens) (O14656 whole entry, looked up): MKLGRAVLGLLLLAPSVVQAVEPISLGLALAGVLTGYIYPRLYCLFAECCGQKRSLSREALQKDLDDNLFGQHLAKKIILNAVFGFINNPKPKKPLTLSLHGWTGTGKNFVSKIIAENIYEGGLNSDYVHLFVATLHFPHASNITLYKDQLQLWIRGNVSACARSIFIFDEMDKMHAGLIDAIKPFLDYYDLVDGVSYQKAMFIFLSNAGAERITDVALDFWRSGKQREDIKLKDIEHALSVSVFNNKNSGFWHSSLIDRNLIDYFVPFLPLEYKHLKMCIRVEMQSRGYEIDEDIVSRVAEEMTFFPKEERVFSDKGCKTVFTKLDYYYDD
The target is the same in experiment [18]. The experiment can be described thus: torsin A mutant lysate binding on microarrays – cell lysate, small-molecule microarray, COS7 lysate, 635/667 nm fluorescence, primary screen (AID 1150).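 Further: score pools 667 nm emission and signal to noise measuring lysate protein binding.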 The following applies: COS7 hTOR1A mutant lysate, 635 nm fluorescence, higher = more signal.
Experiment [19] relates to Sonic hedgehog protein (Shh). The experiment can be described thus: Sonic hedgehog microarray binding compounds – biochemical, small-molecule microarray, 635/667 nm fluorescence, primary screen (AID 1151).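 Further: Shh protein binding to compounds spotted on small-molecule microarray slides; score combines spot fluorescence intensity with signal-to-noise across triplicate slides.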 As to conditions: 635 nm fluorescence, higher = more signal.

Sequence of Luciferin 4-monooxygenase (Photinus pyralis) (P08659 whole entry, looked up): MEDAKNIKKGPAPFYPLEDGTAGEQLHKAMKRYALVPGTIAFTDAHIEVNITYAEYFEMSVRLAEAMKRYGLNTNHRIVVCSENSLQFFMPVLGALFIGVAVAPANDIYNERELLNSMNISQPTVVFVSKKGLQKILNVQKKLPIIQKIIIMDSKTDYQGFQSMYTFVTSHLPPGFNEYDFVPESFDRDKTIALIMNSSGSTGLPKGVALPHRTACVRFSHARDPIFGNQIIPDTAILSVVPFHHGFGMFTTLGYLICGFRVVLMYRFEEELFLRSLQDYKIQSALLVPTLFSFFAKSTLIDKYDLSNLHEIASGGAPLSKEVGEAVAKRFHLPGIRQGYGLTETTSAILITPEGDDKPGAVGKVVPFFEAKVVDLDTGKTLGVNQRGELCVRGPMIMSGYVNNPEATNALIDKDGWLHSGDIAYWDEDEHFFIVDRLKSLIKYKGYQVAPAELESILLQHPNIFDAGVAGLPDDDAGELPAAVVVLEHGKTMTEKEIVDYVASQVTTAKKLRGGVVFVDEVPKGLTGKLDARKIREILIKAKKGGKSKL

Regarding `COc1cc(CO)cc(I)c1O[C@H]1C=C(C(=O)NCCO)C[C@@H](N(CC2CCCCC2)C(=O)c2ccc(C(F)(F)F)cc2)[C@@H]1O`, the composite z-score in experiment [1] came to 0.0463; in experiment [2] it was 0.621; in experiment [3], 0.0469; in experiment [4], 0.367; in [5], 0.578; in experiment [6] it was 0.12. Moreover, the composite z-score with Lefty1 was 0.784; in experiment [8], 0.193; in experiment [10], -0.0143; in [15] it was -0.0411; in [16], -0.0403; with Torsin-1A (Homo sapiens) [17], 0.0494. In addition, the composite z-score with Torsin-1A (Homo sapiens) [18] was found to be 0.0547; in [19], 1.23. Further, the z-score in experiment [7] is 0.53; in [9], -0.795 (inactive); in experiment [11], -0.494 (inactive); in experiment [12], -0.312 (inactive); in [13], 2.57 (inactive); in [14], -1.22 (inactive).
For `Cc1ccc(S[C@]2(C(=O)NCC(F)(F)F)CC(=O)N(Cc3ccccc3)[C@@H]2c2ccc(CO)cc2)cc1`, the composite z-score is -0.951 in experiment [1]; 0.389 in experiment [2]; -0.0414 in [3]; -1.16 in [4]; -0.739 in [5]; -0.683 in experiment [6]. Besides, the composite z-score is -0.758 with Lefty1; -0.693 in experiment [8]; -0.264 in [10]; -1.23 in experiment [15]; 0.0171 in experiment [16]; -0.2 in the experiment with Torsin-1A (Homo sapiens) [17]. Also, the composite z-score with Torsin-1A (Homo sapiens) [18] was -0.238; in [19], -0.243. Further, the z-score in [7] is -0.483; in experiment [9], 0.519 (inactive); in experiment [11], -4.85 (inactive); in experiment [12] it was -0.485 (inactive); in [13] it was 0.829 (inactive); in experiment [14] it was 0.906 (inactive).
Consider `C=C(COC)/C(=C/C[C@@H](OC(=O)c1ccncc1)c1ccc(CO)o1)c1cnc2ccccc2c1`, for which the composite z-score in experiment [1] was found to be 1.87; in experiment [2] it was 1.22; in experiment [3] it was 0.268; in experiment [4] it was 0.973; in experiment [5], 1.47; in experiment [6], 1.61. In addition, the composite z-score is 1.67 in the experiment with Lefty1; 1.56 in experiment [8]; 0.911 in experiment [10]; 1.07 in [15]; -0.0136 in experiment [16]; 1.86 with Torsin-1A (Homo sapiens) [17]. For the same compound, the composite z-score in the experiment with Torsin-1A (Homo sapiens) [18] was determined as 0.962; in [19] it was 2.46. For the same compound, the z-score in experiment [7] was -0.557; in experiment [9], -2.96 (inactive); in experiment [11], 0.173 (inactive); in experiment [12], -0.854 (inactive); in [13], -0.611 (inactive); in experiment [14], -0.0377 (inactive).
As for `COCCOC(=O)N1C(=O)[C@@]2(c3ccccc31)[C@H](C(=O)N1CCN(c3ncccn3)CC1)[C@H]1C(=O)O[C@H](c3ccccc3)[C@H](c3ccccc3)N1[C@@H]2c1ccc(OCCO)cc1`, the composite z-score is 2.77 in experiment [1]; 1.21 in experiment [2]; 2.12 in experiment [3]; 0.967 in experiment [4]; 1.23 in experiment [5]; 0.891 in experiment [6]. The composite z-score came to 0.612 in the experiment on Lefty1; 0.965 in [8]; 0.561 in experiment [10]; 1.19 in experiment [15]; 0.336 in experiment [16]; 0.281 with Torsin-1A (Homo sapiens) [17]. The results for the composite z-score (with Torsin-1A (Homo sapiens) [18]; in [19]) were 0.59 and 1.82, respectively. The z-score was -0.587 in experiment [7]; -1.3 (inactive) in [9]; -1.12 (inactive) in experiment [11]; -0.236 (inactive) in experiment [12]; 1.3 (inactive) in experiment [13]; -0.599 (inactive) in [14].
`CCCCC(=C=CC[C@@H](O)c1ccc(OCCO)cc1)C[C@@H](O)COCc1ccccc1`: the composite z-score in experiment [1] is 0.0164; in experiment [2], -0.445; in [3], -0.0498; in [4], -1.01; in experiment [5] it was 1.31; in experiment [6] it was 0.567. The composite z-score is 0.973 with Lefty1; 0.614 in experiment [8]; 0.511 in [10]; -0.476 in experiment [15]; -0.203 in experiment [16]; 0.611 in the experiment with Torsin-1A (Homo sapiens) [17]. Further, the figures for the composite z-score (with Torsin-1A (Homo sapiens) [18]; in experiment [19]) were 0.699 and 1.38, respectively. In addition, the z-score is 1.72 in experiment [7]; -1.58 (inactive) in experiment [9]; -2.32 (inactive) in [11]; -0.656 (inactive) in experiment [12]; 12.1 (active) in experiment [13]; -1.48 (inactive) in [14].
